Data on 14 compounds can be found in PubChem BioAssay.

Molecules are shown by their SMILES. Active and inactive are the calls of the source.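 How the source made its calls, unless noted: active means inhibition above 20% together with a positive visual image hit; inconclusive means visual image hit but inhibition not above 20%; inactive means no visual image hit.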

A short description of experiment [1]: inhibitors of TNFa-induced NFkB p65 translocation, primary screen, imaging, HUVEC, MLSMR starter and 10KST1 sets (AID 438).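 Further: compound added about 3h40 before a 20 min TNFalpha stimulation.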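 On inhibition: signal is the nuclear over cytoplasmic p65 intensity ratio per well.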 Conditions: HUVEC TNFa-induced p65 nuclear translocation; cell count: measured here: nuclei count (cytotoxicity indicator), at 2.08 µM; inhibition: at 2 µM, stronger effect = higher value, 0% TNFa-plus-vehicle, 100% no-TNFa wells.
Experiment [2] is described as follows: inhibitors of mutant huntingtin aggregation, primary screen, imaging, exon1htt(103Q)mCFP cells, high-content imaging (AID 483;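 active means visual image review flags a hit and inhibition of aggregation exceeds 20%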;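 further: compound exposure lasted 3 days before fixation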;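 on nuclei count: percent of the per-plate median nuclei count of sample wells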). Particulars: exon1htt(103Q)mCFP cell line, aggregate imaging, at 2 µM; inhibition of aggregation: stronger effect = higher value; nuclei count: measured here: cell count, toxicity.
Experiment [3] can be described thus: inhibitors of E-selectin induction by TNFa, primary screen, imaging, HUVEC, immunofluorescence, MLSMR starter and 10KST1 sets (AID 487;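 active means visually confirmed hit in the image check and inhibition above 20%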;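 on inhibition: signal is fraction of cell area covered by stained E-selectin grains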;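 on nuclei count: 100% = median nuclei count of all wells on the same plate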). Conditions: HUVEC TNFalpha-induced E-selectin immunofluorescence imaging, at 2 µM; inhibition: stronger effect = higher value; nuclei count: measured here: cell number, toxicity.
Experiment [4] deals with Voltage-gated potassium channel subunit beta-2 (Rattus norvegicus) (UniProt P62483). In words: KvBeta enzyme negative modulators, primary screen, biochemical, NADPH fluorescence (AID 622;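 active means fluorescence slope higher than the sample average by over 3 SD, cut at about -0.22 in these data, passing the limit was not always enough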;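 further: slope of raw intensity against log time taken from 70 to 1610 s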). Particulars: recombinant KvBeta, 4-cyanobenzaldehyde reduction, at 10 µM, stronger effect = higher value.
For experiment [5] the target is unchanged. In words: KvBeta positive modulators, primary screen, biochemical, NADPH fluorescence (AID 623;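 active means NADPH fluorescence slope more negative than the mean of all samples by about 3 SD, 99.7% confidence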;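 further: fluorescence intensity change per second fitted from 20 to 320 s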). Conditions: Recombinant KvBeta, NADPH fluorescence decrease slope, 10 min; at 10 µM; stronger effect = lower value.
Experiment [6] addresses Alpha-2C adrenergic receptor (Homo sapiens) (UniProt P18825). In words: modulators of alpha2C/GIRK thallium flux, primary screen, cell-based, HEK293 alpha2C/GIRK1/2 (AID 624;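 active means fluorescence slope after compound addition differing from the mean of all screened samples at 99.7% confidence, in either direction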;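 further: slope of fluorescence ratio to pre-addition baseline per second over 15 to 24 s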). Particulars: thallium flux BTC fluorescence, at 10 µM, actives lie on both sides.
A short description of experiment [7]: inhibitors of Sendai virus-induced IRF3 signaling, primary screen, TLR/RLR signaling modifier project, cell-based, Sendai virus stimulus, luciferase, 10K MLSCN set (AID 602276;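 active means inhibition at or above 50% at 10 µM; inactive means inhibition below 50%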;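 further: firefly luciferase from ISG56 promoter only with Renilla not read in this screen; 0% = Sendai virus plus DMSO and 100% = medium plus DMSO without virus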). Particulars: HEK293 RL24 IRF3 luciferase reporter, at 10 µM, stronger effect = higher value.
Experiment [8] in a line: inhibitors of poly I:C-induced TLR3 signaling, primary screen, cell-based, poly I:C stimulus, luciferase, 10K MLSCN set (AID 602277;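 active means inhibition of the reporter signal at or above 50%; inactive means inhibition below 50%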). Particulars: HEK293-TLR3 RL24 IRF3 luciferase reporter, at 10 µM, stronger effect = higher value.

Sequence of Voltage-gated potassium channel subunit beta-2 (Rattus norvegicus) (P62483 whole entry, looked up): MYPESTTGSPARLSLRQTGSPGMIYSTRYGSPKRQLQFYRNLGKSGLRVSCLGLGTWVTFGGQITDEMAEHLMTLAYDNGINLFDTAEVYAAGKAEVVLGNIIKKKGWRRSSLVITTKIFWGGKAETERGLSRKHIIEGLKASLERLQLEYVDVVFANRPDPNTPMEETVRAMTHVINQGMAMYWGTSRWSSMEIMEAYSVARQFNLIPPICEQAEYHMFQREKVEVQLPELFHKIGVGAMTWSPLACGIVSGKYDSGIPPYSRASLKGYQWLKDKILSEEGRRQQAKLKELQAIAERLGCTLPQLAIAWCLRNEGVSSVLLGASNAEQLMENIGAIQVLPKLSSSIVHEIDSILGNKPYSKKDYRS
Sequence of Alpha-2C adrenergic receptor (Homo sapiens) (P18825 whole entry, looked up): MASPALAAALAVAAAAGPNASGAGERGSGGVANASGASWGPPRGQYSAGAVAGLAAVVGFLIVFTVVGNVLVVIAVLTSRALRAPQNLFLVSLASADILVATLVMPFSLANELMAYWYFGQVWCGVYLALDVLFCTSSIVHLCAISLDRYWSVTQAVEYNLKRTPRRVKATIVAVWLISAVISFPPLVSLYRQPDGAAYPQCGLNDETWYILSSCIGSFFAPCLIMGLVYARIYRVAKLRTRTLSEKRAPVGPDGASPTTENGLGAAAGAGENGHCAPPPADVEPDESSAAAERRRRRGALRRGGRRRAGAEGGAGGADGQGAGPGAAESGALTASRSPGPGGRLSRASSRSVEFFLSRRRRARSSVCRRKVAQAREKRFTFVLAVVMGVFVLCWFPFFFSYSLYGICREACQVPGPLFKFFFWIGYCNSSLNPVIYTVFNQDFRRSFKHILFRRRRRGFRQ

For `CCc1nc(SCC(=O)NCc2ccco2)c2c3c(sc2n1)CCCC3`, the cell count in experiment [1] was found to be 586. Moreover, the inhibition (in general, the drop in the measured response relative to a control, in per cent) was -2.1% (inactive) in experiment [1], -21.9% (inactive) in experiment [3], 15.3% (inactive) in experiment [7] and 20.6% (inactive) in experiment [8]. Further, in experiment [2], the inhibition of aggregation was 14.8% (inactive). Moreover, the values for the nuclei count in experiment [2] and in experiment [3] were 85.9% and 116%, respectively. Also, in experiment [4], the fluorescence slope was -0.466 (inactive). In addition, in experiment [5], the NADPH fluorescence slope was -1.1e-05 (inactive). In addition, the slope in experiment [6] was 0.00647 (inactive).

For the compound `Cc1ccc2cc(C#N)c(NCCCNC(=O)C3CCCO3)nc2c1` (centres undefined), the cell count in experiment [1] turned out to be 271. Further, the inhibition is -2.8% (inactive) in experiment [1], -25.3% (inactive) in experiment [3], 9.51% (inactive) in experiment [7] and 10.8% (inactive) in experiment [8]. Further, the inhibition of aggregation in experiment [2] is -8.8% (inactive). The nuclei count in experiment [2] worked out at 82.7%; in experiment [3], 116%. In addition, in experiment [4], the fluorescence slope is -0.476 (inactive). The NADPH fluorescence slope in experiment [5] is -9.9e-05 (inactive). The slope in experiment [6] is 0.00509 (inactive).

Consider `COCCNC(=O)Cn1cc2c(n1)CCCCC2`, for which, in experiment [1], the cell count worked out at 623. Besides, the inhibition in experiment [1] was 5.8% (inactive); in experiment [3] it was -23.5% (inactive); in experiment [7] it was 7.33% (inactive); in experiment [8], 31.3% (inactive). The inhibition of aggregation in experiment [2] was -19.8% (inactive). Further, the nuclei count in experiment [2] was found to be 110%; in experiment [3] it was 98.4%. Moreover, the fluorescence slope in experiment [4] is -0.529 (inactive). Besides, the NADPH fluorescence slope in experiment [5] was -8.7e-05 (inactive). Moreover, the slope in experiment [6] is 0.00598 (inactive).

In the case of `COc1cccc(NC(=O)COC(=O)c2cccnc2)c1`, the cell count in experiment [1] is 354. Moreover, the inhibition in experiment [1] was -1.6% (inactive); in experiment [3] it was -15.5% (inactive); in experiment [7], 20.2% (inactive); in experiment [8], 19.2% (inactive). For the same compound, the inhibition of aggregation in experiment [2] is -3.6% (inactive). The nuclei count in experiment [2] stood at 105%; in experiment [3], 108%. Further, the fluorescence slope in experiment [4] was -0.503 (inactive). Also, in experiment [5], the NADPH fluorescence slope was -6.6e-05 (inactive). Besides, in experiment [6], the slope is 0.0053 (inactive).

Turning to `O=C(CN1CCN(Cc2ccccc2F)C1=O)NCc1cccnc1`, the cell count in experiment [1] came to 674. The inhibition in experiment [1] was -9.2% (inactive); in experiment [3], -69.2% (inactive); in experiment [7] it was 7.76% (inactive); in experiment [8] it was 7.56% (inactive). In addition, in experiment [2], the inhibition of aggregation was 18.1% (inactive). For the same compound, the nuclei count was determined as 93.5% in experiment [2] and 115% in experiment [3]. For the same compound, the fluorescence slope in experiment [4] was -0.502 (inactive). Also, the NADPH fluorescence slope in experiment [5] was 2.9e-05 (inactive). Besides, the slope in experiment [6] is 0.00712 (inactive).

Turning to `CCCc1nnc2n1N=C(c1ccc(OC)c(OC)c1)CS2`, in experiment [1], the cell count is 321. Further, the inhibition in experiment [1] is -12.4% (inactive); in experiment [3] it was 12.3% (inactive); in experiment [7] it was 16.9% (inactive); in experiment [8] it was 37.3% (inactive). Further, the inhibition of aggregation in experiment [2] is -0.1% (inactive). The figures for the nuclei count in experiment [2] and in experiment [3] were 83.3% and 99.3%, respectively. Further, in experiment [4], the fluorescence slope is -0.584 (inactive). Also, the NADPH fluorescence slope in experiment [5] was -5.6e-05 (inactive). For the same compound, in experiment [6], the slope was 0.00347 (inactive).

With `CN(C)CCCN1C(=O)c2oc3ccccc3c(=O)c2C1c1cccs1` (centres undefined), in experiment [1], the cell count amounted to 665. Also, the inhibition in experiment [1] was -1.2% (inactive); in experiment [3] it was -25.6% (inactive); in experiment [7], 7.52% (inactive); in experiment [8], 8.07% (inactive). Further, the inhibition of aggregation in experiment [2] was -8.2% (inactive). Moreover, the nuclei count came to 107% in experiment [2] and 132% in experiment [3]. Further, the fluorescence slope in experiment [4] was -0.443 (inactive). In addition, the NADPH fluorescence slope in experiment [5] is 4e-06 (inactive). In addition, in experiment [6], the slope is 0.00339 (inactive).

On to `N#CC1=C(N)S[C@H](C(=O)C23CC4CC(CC(C4)C2)C3)[C@H]1c1ccncc1`, for which the cell count in experiment [1] was 297. Moreover, the inhibition in experiment [1] was 2.4% (inactive); in experiment [3] it was -10.8% (inactive); in experiment [7] it was 11.9% (inactive); in experiment [8] it was 23.4% (inactive). The inhibition of aggregation in experiment [2] was -16.4% (inactive). Further, the nuclei count in experiment [2] worked out at 105%; in experiment [3], 111%. Also, the fluorescence slope in experiment [4] was -0.482 (inactive). Besides, in experiment [5], the NADPH fluorescence slope was -1.6e-05 (inactive). In experiment [6], the slope is 0.0041 (inactive).

Regarding `CCOC(=O)c1ccc(NC(=O)CCc2c(C)nc3ncnn3c2C)cc1`, the cell count in experiment [1] was 402. In addition, the inhibition in experiment [1] is 1.9% (inactive); in experiment [3] it was -138% (inactive); in experiment [7], -2.81% (inactive); in experiment [8], 7.84% (inactive). Besides, the inhibition of aggregation in experiment [2] was -19.7% (inactive). In addition, the results for the nuclei count in experiment [2] and in experiment [3] were 107% and 116%, respectively. The fluorescence slope in experiment [4] is -0.508 (inactive). Also, the NADPH fluorescence slope in experiment [5] was 6.6e-06 (inactive). For the same compound, the slope in experiment [6] is 0.00565 (inactive).

Turning to `CCCCCn1c(N2CCN(Cc3ccccc3)CC2)nc2c1c(=O)[nH]c(=O)n2C`, the cell count in experiment [1] was 675. The inhibition in experiment [1] is 1.9% (inactive); in experiment [3], -13.6% (inactive); in experiment [7] it was 14.2% (inactive); in experiment [8] it was 16.8% (inactive). In experiment [2], the inhibition of aggregation was -11.5% (inactive). The nuclei count in experiment [2] was found to be 101%; in experiment [3] it was 107%. For the same compound, the fluorescence slope in experiment [4] was -0.625 (inactive). The NADPH fluorescence slope in experiment [5] is -2.8e-05 (inactive). The slope in experiment [6] was 0.0038 (inactive).

For the compound `CC1CCN(C(=O)CSc2nnc(Cc3cc(=O)[nH]c(=O)[nH]3)n2-c2ccc(Cl)cc2)CC1`, the cell count in experiment [1] stood at 713. The inhibition in experiment [1] was -6.3% (inactive); in experiment [3] it was 1.4% (inactive); in experiment [7] it was -3.8% (inactive); in experiment [8] it was 16.5% (inactive). Besides, in experiment [2], the inhibition of aggregation was 14.9% (inactive). Moreover, the nuclei count in experiment [2] stood at 87.4%; in experiment [3], 105%. The fluorescence slope in experiment [4] is -0.602 (inactive). Besides, the NADPH fluorescence slope in experiment [5] is -8.2e-06 (inactive). In experiment [6], the slope was 0.00679 (inactive).

Take `Cc1ccc(N2CC(C)Cn3c2nc2c3c(=O)n(CC(=O)OCc3ccccc3)c(=O)n2C)cc1C` (centres undefined): the cell count in experiment [1] is 242. For the same compound, the inhibition in experiment [1] is -3.2% (inactive); in experiment [3], -43% (inactive); in experiment [7], 28.5% (inactive); in experiment [8] it was 16.6% (inactive). Further, the inhibition of aggregation in experiment [2] is 21.6% (inactive). Besides, the nuclei count in experiment [2] worked out at 77.7%; in experiment [3], 109%. Further, the fluorescence slope in experiment [4] is -0.473 (inactive). The NADPH fluorescence slope in experiment [5] was -2.8e-05 (inactive). In experiment [6], the slope was 0.00778 (inactive).

Take `CCOC(=O)C1CCCN(C/C(O)=C(\C#N)c2nc(-c3ccc(Cl)cc3)cs2)C1` (centres undefined): the cell count in experiment [1] was 479. In addition, the inhibition was 1% (inactive) in experiment [1], -39.9% (inactive) in experiment [3], 14.3% (inactive) in experiment [7] and 2.09% (inactive) in experiment [8]. For the same compound, in experiment [2], the inhibition of aggregation is -6.9% (inactive). The nuclei count in experiment [2] is 112%; in experiment [3] it was 120%. For the same compound, the fluorescence slope in experiment [4] was -0.499 (inactive). Further, in experiment [5], the NADPH fluorescence slope is -3.4e-06 (inactive). The slope in experiment [6] is 0.00581 (inactive).

For the compound `CCn1cc(SCC(=O)Nc2cc(C)on2)c2ccccc21`, in experiment [1], the cell count was determined as 760. For the same compound, the inhibition is -15.1% (inactive) in experiment [1], 29.9% (inactive) in experiment [3], 26.7% (inactive) in experiment [7] and 25.1% (inactive) in experiment [8]. The inhibition of aggregation in experiment [2] was -0.1% (inactive). Moreover, the nuclei count in experiment [2] is 60.4%; in experiment [3], 86.4%. Besides, the fluorescence slope in experiment [4] is -0.494 (inactive). In addition, the NADPH fluorescence slope in experiment [5] was -2.7e-05 (inactive). Further, the slope in experiment [6] was 0.00702 (inactive).
